Experimental data from PubChem BioAssay AID1159580 (chemical genetic matrix, 2015).
“And” between values parts separate entries of the source, which are not always exact repeats. Equal values may be shown once. The campaign covered roughly 5,500 compounds. About 2,000 (36%) were called active. Inconclusive results (about 18%) are left out. Cut-off read from the data, not from the text of the source: active = normalized growth mostly below about 0.91 (no sharp cut-off); inconclusive = no clear call, values can overlap the other calls; inactive = mostly above about 0.92. This is one part of the list. More than one record can exist for a structure, and the calls need not agree.

Assay: chemical genetic growth profiling, strain panel (AID 1159580);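 note: tested at 20 µM; growth read once vehicle control cultures reached saturation at 30 °C; 1 = growth at the plate median or of vehicle wells; lower values mean less growth of the strain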
Conditions: growth OD

**Q.** What does the source list for `CN1CCN(CCCN2c3ccccc3Sc3ccc(C(F)(F)F)cc32)CC1`?
**A.** normalized growth (S. cerevisiae deletion strains, locus YJR075W, strain HOC1, stronger effect = lower value): 0.0765 (active) and 0.787 (active); normalized growth (S. cerevisiae deletion strains, locus YKL009W, strain mrt4, stronger effect = lower value): 0.875 (active); normalized growth (S. cerevisiae deletion strains, locus YKL068W, stronger effect = lower value): 0.984 (inactive); normalized growth (S. cerevisiae deletion strains, locus YKL085W, strain MDH1 (second series), stronger effect = lower value): 0.957 (inactive); normalized growth (S. cerevisiae deletion strains, locus YKL085W, strain MDH1, stronger effect = lower value): 0.957 (inactive); normalized growth (S. cerevisiae deletion strains, locus YKL160W, strain elf1, stronger effect = lower value): 0.0849 (active); normalized growth (S. cerevisiae deletion strains, locus YKL190W, strain CNB1, stronger effect = lower value): 0.0505 (active); normalized growth (S. cerevisiae deletion strains, locus YKR001C, strain vps1, stronger effect = lower value): 0.0668 (active); normalized growth (S. cerevisiae deletion strains, locus YKR026C, strain gcn3, stronger effect = lower value): 0.0825 (active); normalized growth (S. cerevisiae deletion strains, locus YKR091W, strain srl3, stronger effect = lower value): 0.073 (active); normalized growth (S. cerevisiae deletion strains, locus YLL001W, strain dnm1, stronger effect = lower value): 0.0784 (active); normalized growth (S. cerevisiae deletion strains, locus YLL026W, stronger effect = lower value): 0.0619 (active); normalized growth (S. cerevisiae deletion strains, locus YLL041C, strain sdh2, stronger effect = lower value): 0.0714 (active); normalized growth (S. cerevisiae deletion strains, locus YLR027C, strain aat2, stronger effect = lower value): 0.0651 (active); normalized growth (S. cerevisiae deletion strains, locus YLR039C, strain RIC1, stronger effect = lower value): 0.105 (active); normalized growth (S. cerevisiae deletion strains, locus YLR058C, strain SHM2, stronger effect = lower value): 0.0587 (active); normalized growth (S. cerevisiae deletion strains, locus YLR102C, strain apc9, stronger effect = lower value): 0.0738 (active); normalized growth (S. cerevisiae deletion strains, locus YLR113W, strain HOG1, stronger effect = lower value): 0.941 (inactive); normalized growth (S. cerevisiae deletion strains, locus YLR221C, strain rsa3, stronger effect = lower value): 0.0717 (active); normalized growth (S. cerevisiae deletion strains, locus YLR258W, strain gsy2, stronger effect = lower value): 0.0705 (active); normalized growth (S. cerevisiae deletion strains, locus YLR262C, strain YPT6 (second series), stronger effect = lower value): 0.0947 (active); normalized growth (S. cerevisiae deletion strains, locus YLR262C, strain YPT6, stronger effect = lower value): 0.129 (active); normalized growth (S. cerevisiae deletion strains, locus YLR268W, strain sec22, stronger effect = lower value): 0.0809 (active); normalized growth (S. cerevisiae deletion strains, locus YLR320W, strain mms22, stronger effect = lower value): 0.0931 (active); normalized growth (S. cerevisiae deletion strains, locus YLR330W, strain CHS5, stronger effect = lower value): 0.0585 (active); normalized growth (S. cerevisiae deletion strains, locus YLR342W, strain FKS1 (second series), stronger effect = lower value): 0.0849 (active); normalized growth (S. cerevisiae deletion strains, locus YLR342W, strain FKS1, stronger effect = lower value): 0.0733 (active); normalized growth (S. cerevisiae deletion strains, locus YLR357W, strain rsc2, stronger effect = lower value): 0.148 (active); normalized growth (S. cerevisiae deletion strains, locus YLR370C, strain arc18, stronger effect = lower value): 0.0604 (active); normalized growth (S. cerevisiae deletion strains, locus YLR371W, strain rom2, stronger effect = lower value): 0.0675 (active); normalized growth (S. cerevisiae deletion strains, locus YLR384C, strain iki3, stronger effect = lower value): 0.0666 (active); normalized growth (S. cerevisiae deletion strains, locus YLR418C, strain cdc73, stronger effect = lower value): 0.125 (active); normalized growth (S. cerevisiae deletion strains, locus YML016C, strain PPZ1, stronger effect = lower value): 0.0583 (active); normalized growth (S. cerevisiae deletion strains, locus YML032C, strain rad52, stronger effect = lower value): 0.0831 (active); normalized growth (S. cerevisiae deletion strains, locus YML120C, strain ndi1, stronger effect = lower value): 0.0683 (active); normalized growth (S. cerevisiae deletion strains, locus YML124C, strain tub3, stronger effect = lower value): 0.0843 (active); normalized growth (S. cerevisiae deletion strains, locus YMR058W, strain fet3, stronger effect = lower value): 0.0611 (active); normalized growth (S. cerevisiae deletion strains, locus YMR078C, strain ctf18, stronger effect = lower value): 0.239 (active); normalized growth (S. cerevisiae deletion strains, locus YMR125W, strain sto1, stronger effect = lower value): 0.0897 (active); normalized growth (S. cerevisiae deletion strains, locus YMR129W, stronger effect = lower value): 0.061 (active); normalized growth (S. cerevisiae deletion strains, locus YMR205C, strain PFK2, stronger effect = lower value): 0.199 (active); normalized growth (S. cerevisiae deletion strains, locus YMR223W, strain ubp8, stronger effect = lower value): 0.0945 (active); normalized growth (S. cerevisiae deletion strains, locus YMR231W, strain pep5, stronger effect = lower value): 0.0666 (active); normalized growth (S. cerevisiae deletion strains, locus YMR263W, strain SAP30, stronger effect = lower value): 0.122 (active) and 1 (inactive); normalized growth (S. cerevisiae deletion strains, locus YMR307W, strain GAS1, stronger effect = lower value): 0.122 (active) and 0.848 (active); normalized growth (S. cerevisiae deletion strains, locus YNL067W, strain RPL9B, stronger effect = lower value): 0.0685 (active); normalized growth (S. cerevisiae deletion strains, locus YNL071W, strain lat1, stronger effect = lower value): 0.0775 (active); normalized growth (S. cerevisiae deletion strains, locus YNL128W, strain TEP1, stronger effect = lower value): 0.0773 (active); normalized growth (S. cerevisiae deletion strains, locus YNL153C, strain GIM3, stronger effect = lower value): 0.0603 (active) and 0.583 (active); normalized growth (S. cerevisiae deletion strains, locus YNL175C, strain NOP13, stronger effect = lower value): 1.15 [resistant] (active); normalized growth (S. cerevisiae deletion strains, locus YNL183C, strain NPR1, stronger effect = lower value): 0.91 (inactive); normalized growth (S. cerevisiae deletion strains, locus YNL197C, strain WHI3, stronger effect = lower value): 1.08 (inactive); normalized growth (S. cerevisiae deletion strains, locus YNL209W, strain ssb2, stronger effect = lower value): 0.0693 (active); normalized growth (S. cerevisiae deletion strains, locus YNL224C, strain SQS1, stronger effect = lower value): 1.11 [resistant] (active); normalized growth (S. cerevisiae deletion strains, locus YNL233W, strain BNI4, stronger effect = lower value): 0.0609 (active); normalized growth (S. cerevisiae deletion strains, locus YNL248C, strain rpa49, stronger effect = lower value): 0.102 (active); normalized growth (S. cerevisiae deletion strains, locus YNL250W, strain rad50, stronger effect = lower value): 0.968 (inactive); normalized growth (S. cerevisiae deletion strains, locus YNL271C, strain bni1, stronger effect = lower value): 0.982 (inactive); normalized growth (S. cerevisiae deletion strains, locus YNL298W, strain CLA4, stronger effect = lower value): 0.938 (inactive); normalized growth (S. cerevisiae deletion strains, locus YNL307C, strain MCK1, stronger effect = lower value): 0.0726 (active); normalized growth (S. cerevisiae deletion strains, locus YNL322C, strain KRE1 (second series), stronger effect = lower value): 0.978 (inactive); normalized growth (S. cerevisiae deletion strains, locus YNL322C, strain KRE1, stronger effect = lower value): 0.0571 (active); normalized growth (S. cerevisiae deletion strains, locus YNR049C, strain mso1, stronger effect = lower value): 0.0676 (active); normalized growth (S. cerevisiae deletion strains, locus YNR052C, strain pop2, stronger effect = lower value): 0.0713 (active); normalized growth (S. cerevisiae deletion strains, locus YOL006C, strain TOP1, stronger effect = lower value): 0.119 (active); normalized growth (S. cerevisiae deletion strains, locus YOL012C, strain htz1): 0.176 (active); normalized growth (S. cerevisiae deletion strains, locus YOL147C, strain pex11, stronger effect = lower value): 0.0736 (active); normalized growth (S. cerevisiae deletion strains, locus YOR001W, strain rrp6, stronger effect = lower value): 0.0923 (active); normalized growth (S. cerevisiae deletion strains, locus YOR061W, strain CKA2, stronger effect = lower value): 0.0554 (active); normalized growth (S. cerevisiae deletion strains, locus YOR069W, strain VPS5, stronger effect = lower value): 0.112 (active); normalized growth (S. cerevisiae deletion strains, locus YOR070C, strain gyp1, stronger effect = lower value): 0.0657 (active); normalized growth (S. cerevisiae deletion strains, locus YOR080W, strain dia2, stronger effect = lower value): 0.0771 (active); normalized growth (S. cerevisiae deletion strains, locus YOR083W, strain WHI5 (second series), stronger effect = lower value): 0.748 (active); normalized growth (S. cerevisiae deletion strains, locus YOR083W, strain WHI5, stronger effect = lower value): 0.0778 (active); normalized growth (S. cerevisiae deletion strains, locus YOR106W, strain vam3, stronger effect = lower value): 0.0723 (active); normalized growth (S. cerevisiae deletion strains, locus YOR136W, strain idh2, stronger effect = lower value): 0.0795 (active); normalized growth (S. cerevisiae deletion strains, locus YOR144C, strain elg1, stronger effect = lower value): 0.0731 (active); normalized growth (S. cerevisiae deletion strains, locus YOR184W, strain ser1, stronger effect = lower value): 0.0849 (active); normalized growth (S. cerevisiae deletion strains, locus YOR231W, strain MKK1, stronger effect = lower value): 0.939 (inactive); normalized growth (S. cerevisiae deletion strains, locus YOR265W, strain rbl2, stronger effect = lower value): 0.0652 (active); normalized growth (S. cerevisiae deletion strains, locus YOR270C, strain vph1, stronger effect = lower value): 0.136 (active); normalized growth (S. cerevisiae deletion strains, locus YOR290C, strain snf2, stronger effect = lower value): 0.0834 (active); normalized growth (S. cerevisiae deletion strains, locus YOR316C, strain cot1, stronger effect = lower value): 0.0693 (active); normalized growth (S. cerevisiae deletion strains, locus YPL051W, strain arl3, stronger effect = lower value): 0.12 (active); normalized growth (S. cerevisiae deletion strains, locus YPL055C, strain LGE1, stronger effect = lower value): 0.072 (active) and 0.65 (active); normalized growth (S. cerevisiae deletion strains, locus YPL078C, strain atp4, stronger effect = lower value): 0.161 (active); normalized growth (S. cerevisiae deletion strains, locus YPL106C, strain sse1, stronger effect = lower value): 0.104 (active); normalized growth (S. cerevisiae deletion strains, locus YPL240C, strain hsp82, stronger effect = lower value): 0.0671 (active); normalized growth (S. cerevisiae deletion strains, locus YPL241C, strain CIN2, stronger effect = lower value): 0.0575 (active); normalized growth (S. cerevisiae deletion strains, locus YPL256C, strain CLN2, stronger effect = lower value): 0.914 (inactive); normalized growth (S. cerevisiae deletion strains, locus YPR119W, strain clb2, stronger effect = lower value): 0.079 (active); normalized growth (S. cerevisiae deletion strains, locus YPR141C, strain kar3, stronger effect = lower value): 0.98 (inactive); normalized growth (S. cerevisiae deletion strains, locus YPR163C, strain tif3, stronger effect = lower value): 0.0727 (active); normalized growth (S. cerevisiae deletion strains, locus YPR167C, strain met16, stronger effect = lower value): 0.0761 (active); normalized growth (S. cerevisiae deletion strains, strain wtn01, stronger effect = lower value): 0.073 (active); normalized growth (S. cerevisiae strains, strain wild type, stronger effect = lower value): 0.0552 (active)
